Assay results as given in PubChem BioAssay (Tox21).
A number with no mark means an inactive call. Results filed as inconclusive are left out. A call without a number means that no potency is given here. Calls of active or inactive are those of the source. Unless noted, calls follow the shape of the dose curve; as a rule, active = well fitted curve in the direction sought with a large enough effect in the repeat runs; inconclusive = weak or mixed curves; inactive = no such curve, though single readings can be large; an effect the other way counts as inactive or inconclusive.

Experiments:
[1] = target: Estrogen receptor beta (Homo sapiens) (UniProt Q92731); assay: qHTS assay to identify small molecule antagonists of the estrogen receptor beta (ER-beta) signaling pathway (AID 1259378; active = well fitted inhibition curve with a large enough effect in the signal ratio in the repeat runs, not every such curve was filed as active; the % refers to the signal ratio; also: potency is read from the fitted curve at half-maximal effect)
Sequence of Estrogen receptor beta (Homo sapiens) (Q92731 whole entry, looked up): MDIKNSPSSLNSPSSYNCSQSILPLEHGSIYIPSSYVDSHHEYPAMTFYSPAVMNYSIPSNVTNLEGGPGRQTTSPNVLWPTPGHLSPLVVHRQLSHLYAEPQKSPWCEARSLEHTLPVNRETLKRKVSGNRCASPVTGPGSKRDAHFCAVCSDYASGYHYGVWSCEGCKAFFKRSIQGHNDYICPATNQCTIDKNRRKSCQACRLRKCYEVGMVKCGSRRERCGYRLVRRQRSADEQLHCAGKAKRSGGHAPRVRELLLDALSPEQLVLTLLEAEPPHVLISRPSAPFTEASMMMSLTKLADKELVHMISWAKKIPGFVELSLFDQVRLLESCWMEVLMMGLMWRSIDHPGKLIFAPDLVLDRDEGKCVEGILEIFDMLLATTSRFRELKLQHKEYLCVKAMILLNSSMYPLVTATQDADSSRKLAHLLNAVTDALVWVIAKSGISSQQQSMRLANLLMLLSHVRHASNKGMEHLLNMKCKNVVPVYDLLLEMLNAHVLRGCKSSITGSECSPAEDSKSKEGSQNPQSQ
Summary of the method: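 ER-beta-UAS-bla HEK293T (GripTite) cells in 2% charcoal-stripped FBS medium were preincubated 6 hr at 37C, dosed with compound, then stimulated with 1 nM E2 (final) for 16 hr; beta-lactamase reporter read by B/G FRET fluorescence after 2 hr substrate loading.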

[2] = qHTS assay to identify small molecule agonists of the androgen receptor (AR) signaling pathway in the presence of an antagonist - cell viability counter screen (AID 1259379); also: nearly all actives have a fitted effect of over 25% in size; also: potency is read from the fitted curve at half-maximal effect
Summary of the method: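 Each compound was tested at 15 concentrations on MDA-kb2 cells in the presence of 3.0uM nilutamide. Viability was measured by CellTiter-Fluor fluorescence after a 16 hr incubation at 37C in a CO2-free atmosphere.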

[3] = qHTS assay to identify small molecule agonists of the estrogen receptor beta (ER-beta) signaling pathway - cell viability counter screen (AID 1259380); also: nearly all actives have a fitted effect of over 30% in size; also: potency is read from the fitted curve at half-maximal effect
Summary of the method: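 Compounds dissolved in DMSO were pin-transferred onto ER-beta-UAS-bla HEK293T cells that had settled 6 hr, and exposure ran 16 hr at 37C. Following the reporter read, CellTiter-Glo luminescence after 30 min at room temperature indicated cytotoxicity.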

[4] = qHTS assay to identify small molecule antagonists of the estrogen receptor beta (ER-beta) signaling pathway - cell viability counter screen (AID 1259382); also: nearly all actives have a fitted effect of over 55% in size; also: potency is read from the fitted curve at half-maximal effect
Summary of the method: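 CellTiter-Glo ATP luminescence measured after the LiveBLAzer read in the same wells; ER-beta-UAS-bla HEK293T cells, 16 hr compound treatment with 1nM 17-beta-estradiol agonist at 37C, 5% CO2.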

[5] = qHTS assay to identify small molecule agonists or antagonists of the thyroid stimulating hormone receptor (TSHR) signaling pathway - wild type cell line counter screen (AID 1259384; calls by dose curve)
Summary of the method: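 Wild-type HEK293 cells were plated 18 h at 37 C/5% CO2, pin-dosed with compound plus Ro20-1724 medium, held 30 min at room temperature, then given cAMP-d2 and anti-cAMP-cryptate; fluorescence was read after 1 h. Fifteen concentrations, triplicate.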

[6] = target: Thyrotropin receptor (Homo sapiens) (UniProt P16473); assay: qHTS assay to identify small molecule antagonists of the thyroid stimulating hormone receptor (TSHR) signaling pathway (AID 1259385; calls by dose curve; also: nearly all actives have a fitted effect of over 20% in size; also: potency is read from the fitted curve at half-maximal effect)
Sequence of Thyrotropin receptor (Homo sapiens) (P16473 whole entry, looked up): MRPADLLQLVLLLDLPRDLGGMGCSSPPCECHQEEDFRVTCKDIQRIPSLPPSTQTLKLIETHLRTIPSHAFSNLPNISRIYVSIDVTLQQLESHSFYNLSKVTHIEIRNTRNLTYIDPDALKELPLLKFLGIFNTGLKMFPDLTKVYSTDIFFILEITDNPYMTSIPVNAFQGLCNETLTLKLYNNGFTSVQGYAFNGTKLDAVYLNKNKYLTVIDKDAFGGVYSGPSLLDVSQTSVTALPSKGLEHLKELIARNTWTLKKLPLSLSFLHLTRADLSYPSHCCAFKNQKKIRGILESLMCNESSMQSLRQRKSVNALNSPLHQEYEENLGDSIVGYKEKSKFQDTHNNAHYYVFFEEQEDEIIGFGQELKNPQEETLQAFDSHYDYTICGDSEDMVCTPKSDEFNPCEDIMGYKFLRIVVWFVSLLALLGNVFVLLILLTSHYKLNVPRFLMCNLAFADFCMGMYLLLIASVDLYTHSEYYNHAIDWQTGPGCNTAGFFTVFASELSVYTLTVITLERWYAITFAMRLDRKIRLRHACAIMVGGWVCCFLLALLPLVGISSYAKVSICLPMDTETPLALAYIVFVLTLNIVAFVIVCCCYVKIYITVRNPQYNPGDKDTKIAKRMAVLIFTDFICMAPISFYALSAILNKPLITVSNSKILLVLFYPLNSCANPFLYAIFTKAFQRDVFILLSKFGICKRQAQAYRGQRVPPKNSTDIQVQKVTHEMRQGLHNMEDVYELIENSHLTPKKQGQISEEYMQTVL
Summary of the method: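 TSHR-HEK293 cells were plated and held 18 h at 37C/5% CO2, then given compound plus Ro20-1724 and stimulated with TSH at 1.5 ng/mL final. After 30 min at room temperature, cAMP was detected with cAMP-d2/anti-cAMP-cryptate (1 h) by fluorescence.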

[7] = qHTS assay to identify small molecule agonists of the estrogen receptor alpha (ER-alpha) signaling pathway in the presence of an antagonist - cell viability counter screen (AID 1259386);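 also: series mostly up to about 92 µM; cells exposed to compounds for 22 h at 37 °C before the viability read; nearly all actives have a fitted effect of over 30% in size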
Summary of the method: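 Using estrogen-depleted VM7Luc4E2 cells, the 15-concentration compound series was applied together with 10.0nM ICI-182,780 and incubated 22hr at 37C/5% CO2. Cell viability was then scored by CellTiter-Fluor.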

[8] = target: Progesterone receptor (Homo sapiens) (UniProt P06401); assay: qHTS assay to identify small molecule agonists of the progesterone receptor (PR) signaling pathway (AID 1346784; calls by dose curve; also: nearly all actives have a fitted effect of over 30% in size)
Sequence of Progesterone receptor (Homo sapiens) (P06401 whole entry, looked up): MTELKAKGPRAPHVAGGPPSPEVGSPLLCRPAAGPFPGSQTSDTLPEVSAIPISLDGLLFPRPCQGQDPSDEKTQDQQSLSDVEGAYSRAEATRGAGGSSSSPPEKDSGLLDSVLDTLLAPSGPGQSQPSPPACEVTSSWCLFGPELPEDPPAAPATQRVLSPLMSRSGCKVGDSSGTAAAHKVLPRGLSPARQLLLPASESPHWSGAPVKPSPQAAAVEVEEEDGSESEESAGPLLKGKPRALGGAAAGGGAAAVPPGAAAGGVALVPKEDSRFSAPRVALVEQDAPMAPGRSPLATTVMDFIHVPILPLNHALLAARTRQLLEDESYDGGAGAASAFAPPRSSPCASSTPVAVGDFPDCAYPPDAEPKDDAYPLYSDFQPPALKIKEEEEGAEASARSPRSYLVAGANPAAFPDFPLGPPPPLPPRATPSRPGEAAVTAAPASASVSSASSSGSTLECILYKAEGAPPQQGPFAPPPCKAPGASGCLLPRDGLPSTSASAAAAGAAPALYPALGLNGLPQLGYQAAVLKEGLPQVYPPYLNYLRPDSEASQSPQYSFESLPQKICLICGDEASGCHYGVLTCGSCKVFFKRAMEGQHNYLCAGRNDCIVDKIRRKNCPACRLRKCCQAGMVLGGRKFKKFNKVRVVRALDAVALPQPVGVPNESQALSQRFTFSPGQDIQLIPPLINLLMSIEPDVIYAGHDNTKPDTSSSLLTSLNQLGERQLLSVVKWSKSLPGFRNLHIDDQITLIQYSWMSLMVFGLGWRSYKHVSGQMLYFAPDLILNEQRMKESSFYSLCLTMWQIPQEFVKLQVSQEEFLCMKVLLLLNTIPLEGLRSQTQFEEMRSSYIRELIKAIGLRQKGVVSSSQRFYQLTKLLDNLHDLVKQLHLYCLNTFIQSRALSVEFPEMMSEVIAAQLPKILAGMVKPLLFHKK
Summary of the method: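 Seed PR-UAS-bla HEK 293T cells (2% charcoal-stripped FBS), incubate 6 hr at 37C; add compounds in DMSO, 16 hr at 37C; add LiveBLAzer B/G substrate, 2 hr RT; read fluorescence intensity.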

[9] = target: Progesterone receptor (Homo sapiens) (UniProt P06401); assay: qHTS assay to identify small molecule antagonists of the progesterone receptor (PR) signaling pathway (AID 1346795; active = well fitted inhibition curve with a large enough effect in the signal ratio in the repeat runs, not every such curve was filed as active; the % refers to the signal ratio; also: potency is read from the fitted curve at half-maximal effect)
Summary of the method: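 Screening used a GripTite HEK293T line with PR-responsive UAS-beta-lactamase. Cells were challenged with compound in the presence of 1 nM R5020 final for 16 hr at 37C; B/G FRET substrate, 2 hr room temperature, fluorescence.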

[10] = qHTS assay to identify small molecule antagonists of the progesterone receptor (PR) signaling pathway - cell viability counter screen (AID 1346798); also: nearly all actives have a fitted effect of over 50% in size; also: potency is read from the fitted curve at half-maximal effect
Summary of the method: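 Measures cytotoxicity in parallel with the PR antagonist reporter read: HEK293T PR-UAS-bla cells get compound and R5020 for 16 hr, and remaining viable cells are quantified by CellTiter-Glo luminescence.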

[11] = qHTS assay to identify small molecule agonists of the progesterone receptor (PR) signaling pathway - cell viability counter screen (AID 1346799; calls by dose curve; also: nearly all actives have a fitted effect of over 45% in size; also: potency is read from the fitted curve at half-maximal effect)
Summary of the method: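 Using the same plates as the PR reporter screen, HEK293T PR-UAS-bla cells received compounds for 16 hr at 37C and were then lysed with CellTiter-Glo; luminescence was read 30 min later at room temperature.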

[12] = qHTS assay to identify small molecule antagonists of the TGF-beta/Smad signaling pathway - cell viability counter screen (AID 1346824); also: nearly all actives have a fitted effect of over 50% in size
Summary of the method: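 SBE-bla HEK 293T cells were plated overnight at 37 C, then given compounds in DMSO plus TGF-beta1 (added as 0.25 ng/mL solution) for 5 hr. After the bla read, CellTiter-Glo was added to the same wells and luminescence read after 30 min at room temperature.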

[13] = qHTS assay to identify small molecule agonists of the TGF-beta/Smad signaling pathway - cell viability counter screen (AID 1346829); also: top concentration of the series differs between compounds; nearly all actives have a fitted effect of over 45% in size
Summary of the method: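 Same-well cytotoxicity: CellTiter-Glo added after the 2 hr room-temperature beta-lactamase substrate step, luminescence measured 30 min later; cells had 5 hr of compound at 37 C.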

[14] = qHTS assay to identify small molecule agonists of the TGF-beta/Smad signaling pathway (AID 1346859; active = well fitted activation curve with a large enough effect in the signal ratio in the repeat runs, not every such curve was filed as active; the % refers to the signal ratio; also: potency is read from the fitted curve at half-maximal effect; as to activation: series mostly up to about 77 µM)
Summary of the method: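 Beta-lactamase reporter activity downstream of Smad binding elements was measured in stably transfected HEK 293T cells; compounds were incubated for 5 hr, substrate for 2 hr at room temperature.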

[15] = Human pregnane X receptor (PXR) small molecule agonists, qHTS cell viability counter screen (AID 1346977); also: nearly all actives have a fitted effect of over 50% in size; also: potency is read from the fitted curve at half-maximal effect
Summary of the method: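 After a 5hr pre-incubation, PXR-Luc HepG2 cells received compounds plus positive control in DMSO and were kept 24hr at 37C. Cell viability was quantified by fluorescence from CellTiter-Fluor added for the final hour.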

[16] = Caspase-3/7 induction in HepG2 cells by small molecules, qHTS assay (AID 1346978); also: nearly all actives have a fitted effect of over 15% in size; also: potency is read from the fitted curve at half-maximal effect
Summary of the method: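 Wild-type HepG2 cells (2,000/well) were settled 5 h at 37 C, 5% CO2, then exposed to compounds in DMSO for 17 h. Caspase-3/7 activity was read by luminescence 30 min after adding Caspase-Glo 3/7 reagent at room temperature.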

[17] = target: Androgen receptor (Homo sapiens) (UniProt P10275); assay: qHTS assay to identify small molecule agonists of the androgen receptor (AR) signaling pathway in the presence of an antagonist (AID 1259381; calls by dose curve; also: nearly all actives have a fitted effect of over 15% in size)
Sequence of Androgen receptor (Homo sapiens) (P10275 whole entry, looked up): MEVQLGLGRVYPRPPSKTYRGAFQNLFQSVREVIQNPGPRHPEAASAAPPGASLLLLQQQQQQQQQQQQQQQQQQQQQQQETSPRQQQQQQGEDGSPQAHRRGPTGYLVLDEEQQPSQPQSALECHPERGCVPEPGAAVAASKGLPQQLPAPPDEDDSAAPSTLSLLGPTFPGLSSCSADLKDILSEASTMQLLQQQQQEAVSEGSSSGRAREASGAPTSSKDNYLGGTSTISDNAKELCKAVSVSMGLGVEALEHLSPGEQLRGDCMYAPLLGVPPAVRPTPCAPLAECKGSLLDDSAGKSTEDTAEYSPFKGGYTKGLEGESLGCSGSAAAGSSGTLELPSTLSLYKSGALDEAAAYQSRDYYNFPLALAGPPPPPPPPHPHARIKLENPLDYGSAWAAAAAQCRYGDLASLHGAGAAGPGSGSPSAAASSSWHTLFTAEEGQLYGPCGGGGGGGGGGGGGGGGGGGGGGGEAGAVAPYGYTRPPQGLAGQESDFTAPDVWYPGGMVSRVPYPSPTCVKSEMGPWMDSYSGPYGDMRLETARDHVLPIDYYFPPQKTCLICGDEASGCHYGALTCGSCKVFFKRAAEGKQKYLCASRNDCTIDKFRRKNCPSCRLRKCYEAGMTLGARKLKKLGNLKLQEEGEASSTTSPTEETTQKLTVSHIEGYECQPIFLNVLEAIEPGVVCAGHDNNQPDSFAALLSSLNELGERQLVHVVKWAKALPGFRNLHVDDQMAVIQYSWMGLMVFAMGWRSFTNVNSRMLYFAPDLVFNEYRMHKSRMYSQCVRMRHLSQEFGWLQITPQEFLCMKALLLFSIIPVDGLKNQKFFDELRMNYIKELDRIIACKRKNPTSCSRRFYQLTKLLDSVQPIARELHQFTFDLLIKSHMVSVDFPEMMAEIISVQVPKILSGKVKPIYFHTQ
Summary of the method: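 Plated MDA-kb2 cells (3,000/well) were pre-incubated 5hr, given nilutamide (3.0uM final) or buffer, then dosed with compounds in DMSO at 15 concentrations. Luciferase activity was quantified by luminescence after 16hr at 37C.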

[18] = target: Thyrotropin-releasing hormone receptor (Homo sapiens) (UniProt P34981); assay: qHTS assay to identify small molecule agonists of the thyrotropin-releasing hormone receptor (TRHR) signaling pathway (AID 1346891; calls by dose curve;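 also: HEK293 cells expressing TRHR with calcium dye readout; series mostly up to about 58 µM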)
Sequence of Thyrotropin-releasing hormone receptor (Homo sapiens) (P34981 whole entry, looked up): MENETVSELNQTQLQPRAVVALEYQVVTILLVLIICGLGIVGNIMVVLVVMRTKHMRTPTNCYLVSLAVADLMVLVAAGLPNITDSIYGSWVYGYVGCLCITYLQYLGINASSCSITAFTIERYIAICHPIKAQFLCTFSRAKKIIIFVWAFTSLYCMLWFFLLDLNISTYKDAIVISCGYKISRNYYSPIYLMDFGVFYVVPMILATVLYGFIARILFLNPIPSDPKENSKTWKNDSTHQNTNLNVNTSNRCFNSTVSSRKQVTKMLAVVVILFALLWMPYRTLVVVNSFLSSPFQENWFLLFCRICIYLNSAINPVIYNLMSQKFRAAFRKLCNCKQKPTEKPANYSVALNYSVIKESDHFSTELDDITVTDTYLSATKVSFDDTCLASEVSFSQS
Summary of the method: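 Overnight-plated (18 h, 37 °C, 5% CO2) TRHR-Hek293 cells; 2 h calcium dye at 37 °C; compound in DMSO; 3-min kinetic fluorescence read.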

[19] = target: Thyrotropin-releasing hormone receptor (Homo sapiens) (UniProt P34981); assay: qHTS assay to identify small molecule antagonists of the thyrotropin-releasing hormone receptor (TRHR) signaling pathway (AID 1346877; active = well fitted inhibition curve with a large enough effect in the repeat runs, not every such curve was filed as active; also: series mostly up to about 51 µM)
Summary of the method: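 Calcium signal in dye-loaded TRHR/HEK293 cells; compounds added 5 min before TRH (1 nM final); fluorescence monitored 3 min at 1 s steps.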

[20] = target: Estrogen receptor (Homo sapiens) (UniProt P03372); assay: qHTS assay to identify small molecule agonists of the estrogen receptor alpha (ER-alpha) signaling pathway in the presence of an antagonist (AID 1259383; calls by dose curve; also: top concentration of the series differs between compounds; nearly all actives have a fitted effect of over 15% in size)
Sequence of Estrogen receptor (Homo sapiens) (P03372 whole entry, looked up): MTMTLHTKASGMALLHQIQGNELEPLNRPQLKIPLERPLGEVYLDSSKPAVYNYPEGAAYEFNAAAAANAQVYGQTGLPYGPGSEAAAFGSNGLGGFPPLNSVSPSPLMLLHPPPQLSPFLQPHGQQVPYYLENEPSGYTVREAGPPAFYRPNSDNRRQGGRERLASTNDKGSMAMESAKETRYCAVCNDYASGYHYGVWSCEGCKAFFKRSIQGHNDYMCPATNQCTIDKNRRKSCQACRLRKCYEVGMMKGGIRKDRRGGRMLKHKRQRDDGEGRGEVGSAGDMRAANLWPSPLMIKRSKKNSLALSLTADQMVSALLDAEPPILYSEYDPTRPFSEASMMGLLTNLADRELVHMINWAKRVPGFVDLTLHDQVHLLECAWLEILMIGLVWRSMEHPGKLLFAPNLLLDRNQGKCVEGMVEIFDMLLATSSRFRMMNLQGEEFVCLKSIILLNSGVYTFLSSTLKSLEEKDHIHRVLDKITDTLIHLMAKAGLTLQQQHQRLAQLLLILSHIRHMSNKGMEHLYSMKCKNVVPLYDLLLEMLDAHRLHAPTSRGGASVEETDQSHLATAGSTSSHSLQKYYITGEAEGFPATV
Summary of the method: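 Luminescent ERE-luciferase reporter, VM7Luc4E2 cells (endogenous ER-alpha); 10.0nM ICI-182,780 final; 15-point compound titration; 22hr at 37C; ONE-Glo, 30min RT.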

Structure (SMILES)	Potency [1]	Potency [2]	Potency [3]	Potency [4]	outcome [5]	Potency [6]	Potency [7]	outcome [8]	Potency [9]	Potency [10]	Potency [11]	Potency [12]	Potency [13]	Potency [14]	Potency [15]	Potency [16]	Potency [17]	Potency [18]	Potency [19]	Potency [20]
C=CC(=O)OCCN(CC)CC	inactive	inactive	inactive	inactive	inactive	inactive	inactive	inactive	inactive	inactive	inactive	inactive	inactive	inactive	inactive	inactive				
CCCC(O)C(O)CO (stereo unspecified)	inactive	inactive		inactive	inactive	inactive	inactive	inactive	inactive	inactive	inactive	inactive	inactive	inactive	inactive	inactive	inactive	inactive		
O=C(O)CCCCCCC(=O)O	inactive	inactive	inactive	inactive	inactive	inactive		inactive	inactive	inactive	inactive	inactive	inactive	inactive	inactive	inactive		inactive	inactive	
O=C1NCN(c2ccccc2)C12CCN(CCCC(c1ccc(F)cc1)c1ccc(F)cc1)CC2	18.8 µM (active)	29.8 µM (active)		26.6 µM (active)	inactive	inactive	inactive		26.6 µM (active)		inactive				29.8 µM (active)			inactive	inactive	
CCCCN(C)C		inactive	inactive	inactive	inactive	inactive	inactive	inactive	inactive	inactive	inactive	inactive	inactive	inactive	inactive	inactive	inactive	inactive	inactive	inactive
NC(=O)c1ccccc1N		inactive	inactive	inactive	inactive	inactive	inactive	inactive	inactive	inactive	inactive	inactive	inactive	inactive		inactive	inactive	inactive	inactive	inactive
Clc1ccc(C(Cn2ccnc2)OCc2ccsc2Cl)c(Cl)c1 (stereo unspecified)	10.6 µM (active)		23.7 µM (active)	29.8 µM (active)	inactive		inactive	inactive	3.35 µM (active)	6.68 µM (active)	8.41 µM (active)	inactive	inactive			inactive		inactive	inactive	inactive
CCc1ccc(O)c(C(C)(C)C)c1	inactive	inactive			inactive	inactive		inactive		inactive		inactive	inactive	inactive	inactive			inactive		inactive
O=C(O)CC(=O)O	inactive	inactive		inactive	inactive	inactive	inactive	inactive	inactive	inactive	inactive	inactive	inactive	inactive	inactive	inactive		inactive	inactive	
C=CC(=O)OCC(O)COc1ccccc1 (stereo unspecified)	inactive			inactive			inactive	inactive			inactive	inactive	inactive	inactive	inactive	inactive				inactive
Clc1cccnc1		inactive	inactive	inactive	inactive	inactive	inactive	inactive	inactive	inactive	inactive	inactive	inactive	inactive		inactive	inactive	inactive	inactive	inactive
Cc1nc(Nc2ncc(C(=O)Nc3c(C)cccc3Cl)s2)cc(N2CCN(CCO)CC2)n1	23.7 µM (active)			inactive	inactive	26.6 µM (active)		inactive	13.3 µM (active)	inactive	inactive	inactive	inactive	inactive				inactive	inactive	inactive
C=C[C@](C)(O)CC[C@@H]1[C@@]2(C)CCCC(C)(C)[C@@H]2CC[C@@]1(C)O	27.3 µM (active)		48.6 µM (active)	61.1 µM (active)	inactive	inactive	inactive						inactive	inactive		68.6 µM (active)				inactive
CCOC(=O)C1=C(C)NC(C)=C(C(=O)OCC)C1c1ccccc1/C=C/C(=O)OC(C)(C)C	inactive		23.7 µM (active)	inactive	inactive	inactive	inactive		26.6 µM (active)			inactive	inactive	23.9 µM (active)			inactive		inactive	
CC(C)OC(=O)c1cc(C(=O)OC(C)C)cc([N+](=O)[O-])c1	inactive	inactive		inactive	inactive	inactive	inactive	inactive					inactive	inactive		inactive		inactive	inactive	
Cc1occc1SSc1ccoc1C	inactive	inactive		inactive	inactive	inactive	inactive	inactive	inactive	inactive	inactive	inactive	inactive	inactive	inactive	inactive		inactive	inactive	
